In PubChem BioAssay AID743364 (National Center for Advancing Translational Sciences (NCATS), 2014):
Active and inactive are the calls of the source. Calls come from the whole dose curve; as a rule, active = well fitted curve in the direction sought with a large enough effect; inactive = no such curve, though single readings can be large or run the other way.

test: qHTS profiling of inhibitors of Plasmodium falciparum (3D7) proliferation (acoustic dispense); settings: P. falciparum 3D7 in erythrocytes, SYBR Green, 72 h; series mostly up to 49.8 µM

outcome, inactive:
O=C1NC(=O)C(=Cc2ccc3nccc(-c4ccncc4)c3c2)S1
COC(=O)c1ccc2c(C(=Nc3ccc(N(C)C(=O)CN4CCN(C)CC4)cc3)c3ccccc3)c(O)[nH]c2c1
NC(=NCCCCCCN=C(N)N=C(N)Nc1ccc(Cl)cc1)N=C(N)Nc1ccc(Cl)cc1
CC[C@]1(O)C[C@H]2CN(CCC3=c4ccccc4=N[C]3[C@@](C(=O)OC)(c3cc4c(cc3OC)N(C)[C@H]3[C@@](O)(C(N)=O)[C@H](O)[C@]5(CC)C=CCN6CC[C@]43[C@@H]65)C2)C1
CO[C@H]1C=CO[C@@]2(C)Oc3c(C)c(O)c4c(O)c(c(C=NN5CCN(C)CC5)c(O)c4c3C2=O)NC(=O)C(C)=CC=C[C@H](C)[C@H](O)[C@@H](C)[C@@H](O)[C@@H](C)[C@H](OC(C)=O)[C@H]1C
C#Cc1cccc(Nc2ncnc3cc(OC)c(OCCCCCCC(=O)NO)cc23)c1
O=C(Nc1ccc([N+](=O)[O-])cc1Cl)c1cc(Cl)ccc1O
CCCCCCCCCCOc1cc2c(=O)c(C(=O)OCC)c[nH]c2cc1OCC
COc1ccc2cc3[n+](cc2c1OC)CCc1cc2c(cc1-3)OCO2
COCCn1c2c([n+](Cc3cnccn3)c1C)C(=O)c1ccccc1C2=O
C[C@@H]1CCC2[C@@H](C)[C@@H](O)O[C@@H]3O[C@@]4(C)CC[C@@H]1[C@@]23OO4 (some centres undefined)
CCc1cc(Nc2nccc(-c3c(-c4ccc(OC)c(C(=O)Nc5c(F)cccc5F)c4)nc4ccccn34)n2)c(OC)cc1N1CCC(N2CCN(S(C)(=O)=O)CC2)CC1
C[C@H]1Cc2c([nH]c3cc(Cl)c(F)cc23)[C@@]2(N1)C(=O)Nc1ccc(Cl)cc12
CCCCN(CCCC)CCC(O)c1cc2c(Cl)cc(Cl)cc2c2cc(C(F)(F)F)ccc12 (centres undefined)
CCN(CC)Cc1cc(Nc2ccnc3cc(Cl)ccc23)ccc1O
COc1ccc(-c2ccc3ncc4c(c3c2)n(-c2ccc(N3CCNCC3)c(C(F)(F)F)c2)c(=O)n4C)cn1
CC[C@H]1OC(=O)[C@H](C)C(=O)[C@H](C)[C@@H](O[C@H]2O[C@H](C)C[C@H](N(C)C)[C@@H]2O)[C@](C)(OC)C[C@@H](C)C(=O)[C@H](C)[C@H]2N(CCCCn3cnc(-c4cccnc4)c3)C(=O)O[C@]12C
C=CCNC1=C2C[C@@H](C)C[C@H](OC)[C@@H](O)[C@@H](C)C=C(C)[C@H](OC(N)=O)[C@@H](OC)C=CC=C(C)C(=O)NC(=CC1=O)C2=O
COc1cc2c(Oc3ccc(NC(=O)C4(C(=O)Nc5ccc(F)cc5)CC4)cc3F)ccnc2cc1OCCCN1CCOCC1
CC[C@H]1OC(=O)[C@H](C)[C@@H](O[C@H]2C[C@@](C)(OC)[C@@H](O)[C@H](C)O2)[C@H](C)[C@@H](O[C@@H]2O[C@H](C)C[C@H](N(C)C)[C@@H]2O)[C@](C)(O)C[C@@H](C)CN(C)[C@H](C)[C@@H](O)[C@]1(C)O
CN[C@@H]1C[C@H]2O[C@@](C)([C@H]1OC)n1c3ccccc3c3c4c(c5c6ccccc6n2c5c31)C(=O)N[C@H]4O
Cn1c2ccccc2c2c3c(c4c5ccccc5n(CCC#N)c4c21)CNC3=O
C=C[C@@H]1CN2CC[C@@H]1C[C@H]2[C@H](O)c1ccnc2ccc(OC)cc12
COc1ccc2nc3cc(Cl)ccc3c(Nc3cc(CN4CCCC4)c(O)c(CN4CCCC4)c3)c2n1
Nc1cccc(-c2csc(NC(=O)CCCCCCC(=O)NO)n2)c1
Clc1ccc2c(N3CCN(CCCN4CCN(c5ccnc6cc(Cl)ccc56)CC4)CC3)ccnc2c1
COC1=C2C[C@@H](C)C[C@H](OC)[C@@H](O)[C@@H](C)C=C(C)[C@H](OC(N)=O)[C@@H](OC)C=CC=C(C)C(=O)NC(=CC1=O)C2=O
O=C(Nc1cn[nH]c1-c1nc2ccc(CN3CCOCC3)cc2[nH]1)NC1CC1
c1cncc(CN2CCC(n3ncc4c(N5CCOCC5)nc(-c5ccc6[nH]ccc6c5)nc43)CC2)c1
C=CCNc1c(O)cc2c(O)c1C[C@@H](C)C[C@H](OC)[C@@H](O)[C@@H](C)C=C(C)[C@H](OC(N)=O)[C@@H](OC)C=CC=C(C)C(=O)N2
CN([C@@H](Cc1ccc(OS(=O)(=O)c2cccc3cnccc23)cc1)C(=O)N1CCN(c2ccccc2)CC1)S(=O)(=O)c1cccc2cnccc12
CCC(=O)N1CCN(c2ccc(-n3c(=O)ccc4cnc5ccc(-c6cnc7ccccc7c6)cc5c43)cc2C(F)(F)F)CC1

Activity change, inactive:
CCCCCCOC(=O)C1(O)CC2OC1(C)n1c3ccccc3c3c4c(c5c6ccccc6n2c5c31)C(=O)NC4 (centres undefined) 34.6% [at 1.88 µM]
CC(Sc1nc2ccccc2[nH]1)C(=O)NN=Cc1cc(Br)ccc1O (centres undefined) 28.2% [at 4.15 µM]
